Screening results from PubChem.
NS1 function inh = inhibitors of influenza NS1 protein function; Potency, µM (top dose mostly 46.1 µM); hit rate 0.4% among 270,000; AID 2326; calls by dose curve; also: actives are rising curves; nearly all actives have a fitted effect of over 50% in size
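In this qHTS, NS1 from influenza A is expressed in budding yeast, where it slows growth. Cells are switched from glucose to 2% galactose medium (pH 6.0, -URA), treated with compound, and growth recovery is read at OD600.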
Pf growth 48h = P. falciparum growth inhibition at 48 hours (one generation) | P. falciparum luciferase growth in erythrocytes, 48 h | Potency, µM (series often up to 28.7 µM), usual class: inhibitors | hit rate 5.9% among 310,000
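Cell-based growth assay: transgenic P. falciparum expressing firefly luciferase, cultured in red cells within RPMI 1640 containing 0.5% w/v Albumax, 24 mM bicarbonate and gentamycin. A drop in luciferase activity indicates inhibition.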
SARS PLpro yeast = inhibitors of SARS-CoV papain-like protease in yeast; hit rate 0.19% among 330,000; Potency, µM (top dose mostly 32.9 µM), usual class: activators; S. cerevisiae expressing SARS-CoV PLpro, growth rescue; AID 485353; calls by dose curve; also: nearly all actives have a fitted effect of over 55% in size
Cycloheximide cs = counter-screen hit for Shiga toxin inhibitors, cycloheximide. cell reporter, cycloheximide protein synthesis inhibition counterscreen. max response, %. hit rate 12% among 300,000; in the data active = max response mostly above about 13%, no sharp cut-off; inactive = mostly below about 14%; also: read at 38.3 µM for the half of the compounds with a filed dose
Shiga inhibitor = inhibitors of Shiga toxin in Vero cells; Vero cells, Shiga toxin protein synthesis inhibition reporter; inhibition, % at 38.7 µM; hit rate 9.2% among 290,000; in the data active = inhibition mostly above about 28%, no sharp cut-off; inactive = mostly below about 43%
Pf growth 96h = P. falciparum growth inhibition at 96 hour, primary screen for plastid delayed-death inhibitors | P. falciparum luciferase reporter growth, 96 h | Potency, µM (top dose mostly 28.7 µM), usual class: inhibitors | hit rate 6.9% among 320,000 | AID 504834
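Delayed-death screen, second-generation endpoint: infected erythrocytes, 2% hematocrit, 0.05% parasitemia final; 96 hours at 37 C, 5% CO2; luciferase detection reagent; luminescence decrease equals reduced growth.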
Numbers stand for hits; i = inactive; ? = inconclusive; nt = no result given; ! = not confirmed by another sample; [ ] = dose if it differs, or a comment. This is a sample that favours compounds with a hit; in the whole collection about 21% have one here. Unless noted, calls follow the shape of the dose curve; as a rule, active = well fitted inhibition curve with a large enough effect; inconclusive = small, poorly fitted or top-dose-only effect, or another doubt; inactive = no such curve, though single readings can be large or run the other way.

SMILES	NS1 function inh	Pf growth 48h	SARS PLpro yeast	Cycloheximide cs	Shiga inhibitor	Pf growth 96h
Cc1ccc(-n2nc3ccc(NC(=O)c4ccc5c(c4)OCO5)cc3n2)cc1	i	i	i	i	i	i
C/C(N)=C(/C#N)C(=O)CSc1ccccc1F	i	i	i	34.5	94.0	i
COc1ccc(NC(=O)c2cc3ccccc3o2)cn1	i	i	i	36	nt	i
CC(C)CCNC(=O)c1nnc(Cc2ccc(Cl)cc2)o1	i	nt	i	i	i	8.3µM
CCOc1nc(CC)nc(NC(=O)NS(=O)(=O)c2ccccc2Cl)n1	i	i	i	i	i	i
CCN(Cc1ccccc1)C(=O)c1cc2c(OC)c(OC)c(OC)cc2[nH]1	i	nt	i	i	i	8.3µM
O=C(CNC(=O)c1ccco1)OCc1ccc(C(=O)Oc2ccccc2)cc1	i	i	i	32.7	24.0	?
CCOc1ccc(/C=C/C2=Cc3c(sc(NC(=O)CSc4n[nH]c(N)n4)c3C#N)C(C)(C)C2)cc1	i	10µM	i	i	i	8.3µM
O=C(c1ccccc1)C(CCC(CN1CCOCC1)C(=O)c1ccccc1)CN1CCOCC1 (stereo unspecified)	i	i	i	i	i	?
CCN(CC)C(=O)COc1ccc(/C(C)=N/NC(=O)c2ccccc2Br)cc1	nt	i	i	i	i	?
O=[N+]([O-])c1cccc(C2N3CCCN23)c1 (stereo unspecified)	i	i	i	i	i	i[5.75 µM]
O=C(N/N=C/C1CC2CCC1C2)c1ccc2c(c1)OCO2 (stereo unspecified)	i	i	i	40.6	39.2	i
COc1cc(/C=C2\N=C(c3ccccc3)OC2=O)ccc1OC(C)=O	i	i	i	7.5	i	?
CCN(CC(=O)NCc1cccs1)C(=O)CCc1c[nH]c2ccccc12	nt	i	i	i	i	?
CCCCCCn1nc(C(=O)N(CCOC)c2c(N)n(CCCC)c(=O)[nH]c2=O)c2ccccc2c1=O	nt	i	i	nt	nt	i
Cc1ccc(NC(=O)CN2C(=O)N/C(=C/c3ccc(C)s3)C2=O)cc1	i	i	i	i	i	?
CCN(CC)c1ccc(N=C2C(=O)Nc3ccccc32)cc1	i	3.3µM	i	i	i	?
Cc1ccnc(NC(=O)c2oc3ccccc3c2C)c1	nt	i	i	nt	nt	i
COc1cc(C2c3c(oc4c(C)cc(C)cc4c3=O)C(=O)N2Cc2cccnc2)cc(OC)c1OC (stereo unspecified)	i	nt	nt	nt	nt	nt
CS/C(N)=N/N=C/c1cc(Br)cc(Br)c1O	i	?	i	17	65	?
CNc1nnc(CSc2nc3ccccc3s2)s1	i	i	i	22	84	i
CC1(C)CC(=O)C2=C(C1)OC1OC(=O)CC21C (stereo unspecified)	i	i	i	i	i	i
COc1ccc(-c2nnc(SCC(=O)c3cccs3)n2-c2ccc(Cl)cc2)cc1	i	?	i	40.0	74.7	i
O=S(=O)(Nc1ccc(Br)cn1)c1ccc2ccccc2c1	i	i	i	i	i	i
CN(C)c1cccc(C(=O)NCc2ccc3c(c2)OCO3)c1	i	?	i	33	57	?
SMILES	NS1 function inh	Pf growth 48h	SARS PLpro yeast	Cycloheximide cs	Shiga inhibitor	Pf growth 96h
CCOc1ccc(/C=N/NC(=O)c2[nH]ncc2Br)c(O)c1	i	?	i	35	49	i
O=C(N/N=C/c1[nH]c2ccccc2c1Cl)c1cccc(Br)c1	i	?	i	i	i	12µM
COc1ccc(OC)c(N(C)S(=O)(=O)c2ccc3c(c2)N(C(C)=O)CCO3)c1	i	i	i	i	i	i
Cc1ccc(S(=O)(=O)N2CCN(C(=O)CCn3cncn3)CC2)cc1C	i	i	i	i	i	i
CC[C@@]1(C(=O)OC)N[C@H](CN(C)C(=O)c2ccc(F)cc2)[C@@H]2C(=O)N(C)C(=O)[C@@H]21	nt	nt	i	nt	nt	nt
C/C(=N/NC1=NCCN1)c1cn(C2=NCCN2)nc1C	i	nt	nt	nt	nt	nt
CCCC(C(=O)OCC)P(=O)(c1ccccc1)c1ccccc1 (stereo unspecified)	?	nt	i	i	i	?
COc1ccc(Oc2nccc(OC)c2C#N)cc1	i	i	i	20	i	i
CCOc1ccccc1/C=N/Nc1ccnc(=O)[nH]1	i	?	i	24.4	i	?
C/C(CC(=O)Nc1ccc(Br)cc1)=N\NC(=O)Cc1csc(N)n1	i	i	i	29	i	i
CCCCc1noc2c1/C(=N\O)CC(c1ccccc1)C2 (stereo unspecified)	i	?	i	22	i	?
N/C(=N\OC(=O)C1CCCCC1)c1ccccn1	i	i	i	31.0	86.2	i
Cn1c2cc([N+](=O)[O-])sc2c2cnn(Cc3ccccc3F)c(=O)c21	nt	?	i	nt	nt	?
Cc1cccc(N(C)c2ncnc3onc(-c4ccc(F)cc4)c23)c1C	i	i	i	i	i	?
COc1ccc(OCC(=O)NCCNC(=O)c2cccnc2)cc1	i	i	i	i	i	i
O=C(COc1ccc(Br)cc1CO)Nc1ccc(S(=O)(=O)N2CCCC2)cc1	nt	9.28µM	i	nt	nt	?
CCCNC(=O)CS(=O)(=O)c1ccccc1	i	i	i	10	i	i
O=C(Cc1cccs1)NCc1ccccc1F	i	i	i	18	52	nt
COc1ccc(NC(=O)c2cc(S(=O)(=O)NCC3COc4ccccc4O3)ccc2F)cc1 (stereo unspecified)	i	i	i	i	i	i
CCOC(=O)Cc1csc(NC(=O)/C=C/c2ccccc2Cl)n1	i	i	i	38	71	i
CC(C)c1cc(C(=O)N2CCCC(Nc3ccc(F)c(F)c3)C2)nc(N)n1 (stereo unspecified)	i	i	i	i	i	?
CC1=C2C(=O)[C@@H]3[C@@H](CC=C4C[C@@H](O)CC[C@@]43C)[C@H]2CC[C@@]12O[C@H]1C[C@H](C)CN[C@H]1[C@@H]2C	i	nt	nt	nt	nt	nt
COc1cc(OC)cc(C(=O)NCc2ccc3[nH]c(C)cc3c2)c1	nt	9.3µM	i	i	i	19µM
COC(=O)c1cc(-c2cccc(OC)c2)n[nH]1	i	i	i	23.8	49.0	i
Cc1nc(N)nc(Nc2ccc(C#N)cc2)c1Br	i	i	i	i	i	i
SMILES	NS1 function inh	Pf growth 48h	SARS PLpro yeast	Cycloheximide cs	Shiga inhibitor	Pf growth 96h
Cc1cccc(SCC(=O)Nc2ccccc2[N+](=O)[O-])c1	i	i	i	16.2	i	i
C=CCc1cccc2cc(-c3nc4ccc(C)cc4[nH]3)c(=O)oc12	nt	nt	nt	36.2	91.1	nt
CCc1cc(-c2n[nH]c(C)c2-c2ccc3c(c2)OCCO3)c(O)cc1O	nt	nt	nt	i	i	nt
CN1C(=O)CSc2ccc(NC(=O)N3CCN(c4ccccc4)CC3)cc21	nt	?	i	i	i	i
CCN(C[C@H]1N[C@@](Cc2ccccc2)(C(=O)OC)[C@H]2C(=O)N(C)C(=O)[C@@H]12)C(=O)COc1ccccc1	nt	nt	i	nt	nt	nt
CCNc1nc(NCC)n2c(SCC(=O)c3ccccc3Cl)nnc2n1	i	i	i	i	i	i
O=C(NC1CCCCC1)C(c1cccnc1)N(C(=O)CCl)c1cccc(Cl)c1 (stereo unspecified)	i	?	i	i	i	?
CCc1ccc(OCC(=O)OC(C)C(=O)Nc2ccc(Cl)cn2)cc1 (stereo unspecified)	nt	?	i	nt	nt	i
